PubChem BioAssay (NCI)
About 83,000 compounds went through this panel and 20% of them were active in at least one assay; those are over-represented in the sample as a whole.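 Interpretation: 100, growth as untreated; towards 0, rising growth inhibition; 0, no net growth; 0 to -100, cell death. Compounds scoring below 10 were considered active.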 Unmarked numbers belong to inactive results. Activity calls are given as the source filed them.

How the values were obtained:
Assay in all cases: NCI-60 one-dose screen, 48 h (100 = growth as untreated, 0 = no growth, -100 = all killed)
Conditions in all cases: 10 µM
[1] = tested on: SR leukemia
[2] = tested on: RPMI-8226 leukemia
[3] = tested on: OVCAR-8 ovarian
[4] = tested on: OVCAR-5 ovarian
[5] = tested on: OVCAR-4 ovarian
[6] = tested on: SK-OV-3 ovarian
[7] = tested on: IGROV1 ovarian
[8] = tested on: OVCAR-3 ovarian
[9] = tested on: HS 578T breast
[10] = tested on: NCI/ADR-RES ovarian

Structure (SMILES): N#Cc1c(NC(=O)c2ccc(C(F)(F)F)cc2)sc2c1CCC(O)=C2
- growth [1]: 8.2% (active)
- growth [2]: 9.09% (active)
- growth [3]: 28.9%
- growth [4]: 82.8%
- growth [5]: 41.6%
- growth [6]: 17.9%
- growth [7]: 38.3%
- growth [8]: 18.8%
- growth [9]: 12.3%
- growth [10]: -33.5% (active)

Structure (SMILES): COc1ccc2[nH]cc(/C=N/Nc3cccc(Cl)n3)c2c1
- growth [1]: 17.1%
- growth [2]: -0.856% (active)
- growth [3]: 57.9%
- growth [4]: 77.4%
- growth [5]: 59.8%
- growth [6]: 91.4%
- growth [7]: 5.42% (active)
- growth [8]: 17.4%
- growth [9]: 49.9%
- growth [10]: 22.2%

Structure (SMILES): Nc1nc2c(F)c(F)c(F)c(F)c2s1
- growth [1]: 86.5%
- growth [2]: 108%
- growth [3]: 99.7%
- growth [4]: 104%
- growth [5]: 104%
- growth [6]: 99.5%
- growth [7]: 101%
- growth [8]: 104%
- growth [9]: 100%
- growth [10]: 104%

Structure (SMILES): COc1cccc2nc(Nc3cccc(NC(=O)c4ccc(CN5CCCN(C)CC5)c(C(F)(F)F)c4)c3)ccc12
- growth [1]: -27.1% (active)
- growth [2]: -39.4% (active)
- growth [3]: -69.3% (active)
- growth [4]: -100% (active)
- growth [5]: -84.4% (active)
- growth [6]: -72.8% (active)
- growth [7]: -85.2% (active)
- growth [8]: -58.6% (active)
- growth [9]: -61.7% (active)
- growth [10]: -77.9% (active)

Structure (SMILES): Cn1cc(/C=N/Nc2cccc(Cl)n2)c2ccccc21
- growth [1]: 27.6%
- growth [2]: 47.6%
- growth [3]: 80.3%
- growth [4]: 92.5%
- growth [5]: 60.3%
- growth [6]: 92.6%
- growth [7]: 46.1%
- growth [8]: 63.3%
- growth [9]: 69.4%
- growth [10]: 36.1%

Structure (SMILES): O=c1[nH]c2ccc(Cl)cc2cc1CSc1ccc(Nc2nccc(-c3ccc(Cl)cc3)n2)cc1
- growth [1]: 54.2%
- growth [2]: 73%
- growth [3]: -0.363% (active)
- growth [4]: 81.3%
- growth [5]: -59.9% (active)
- growth [6]: 122%
- growth [7]: 84.7%
- growth [8]: -63.1% (active)
- growth [9]: 56.8%
- growth [10]: 50.2%

Structure (SMILES): O=c1[nH]c2ccccc2cc1CSc1ccc(Nc2nccc(-c3ccc(C(F)(F)F)cc3)n2)cc1
- growth [1]: 64.7%
- growth [2]: 69.5%
- growth [3]: -25.9% (active)
- growth [4]: 36%
- growth [5]: -60.3% (active)
- growth [6]: 79.5%
- growth [7]: 35.7%
- growth [8]: -61.1% (active)
- growth [9]: -8.2% (active)
- growth [10]: 11.9%

Structure (SMILES): NS(=O)(=O)c1ccc(N=Nc2c(O)n(CC(=O)Nc3ccccc3Br)c3ccccc23)cc1
- growth [1]: 41.3%
- growth [2]: 37.3%
- growth [3]: 18.6%
- growth [4]: 70.2%
- growth [5]: 69.4%
- growth [6]: 41.5%
- growth [7]: 26.4%
- growth [8]: 45.7%
- growth [9]: 45.7%
- growth [10]: 43.6%

Structure (SMILES): Cc1noc2c(Cc3ccc([N+](=O)[O-])cc3)nn(CC(=O)N/N=C/c3ccc(Cl)cc3)c(=O)c12
- growth [1]: 88.6%
- growth [2]: 84.7%
- growth [3]: 20.1%
- growth [4]: 73.7%
- growth [5]: 7.98% (active)
- growth [6]: 67.2%
- growth [7]: 63.2%
- growth [8]: 35.8%
- growth [9]: 10%
- growth [10]: 45.9%

Structure (SMILES): O=C(NO)c1ccc(CN2CCN(c3nc(-c4ccccc4)c4ccccc4n3)CC2)cc1
- growth [1]: 8.6% (active)
- growth [2]: 24.5%
- growth [3]: 8.54% (active)
- growth [4]: 19.3%
- growth [5]: 22.7%
- growth [6]: -22.2% (active)
- growth [7]: 17.8%
- growth [8]: 27.6%
- growth [9]: 49.1%
- growth [10]: -36.1% (active)

Structure (SMILES): CC(=O)Nc1ccc(-c2cn(-c3cccc(C(=O)Nc4ccc(Cl)c(C(F)(F)F)c4)c3)nn2)cn1
- growth [1]: 16.1%
- growth [2]: 16.2%
- growth [3]: -32.7% (active)
- growth [4]: -17.8% (active)
- growth [5]: -74.9% (active)
- growth [6]: -3.46% (active)
- growth [7]: -54% (active)
- growth [8]: -75.9% (active)
- growth [9]: -12% (active)
- growth [10]: 41.6%

Structure (SMILES): O=C1CCC(N2Cc3cc(NC(=O)COc4ccccc4)ccc3C2=O)C(=O)N1 (stereo not given)
- growth [1]: 73.1%
- growth [2]: 65%
- growth [3]: 47.8%
- growth [4]: 83.3%
- growth [5]: 72.2%
- growth [6]: 99.2%
- growth [7]: 45.8%
- growth [8]: 85.8%
- growth [9]: 36.3%
- growth [10]: 37.8%

Structure (SMILES): COc1ccc(C2N(c3ccc(Br)cc3)N=C(C(C)=O)N2[C@H]2[C@H](OC(C)=O)O[C@H](COC(C)=O)[C@@H](OC(C)=O)[C@@H]2OC(C)=O)cc1 (stereo not given in full)
- growth [1]: 75.9%
- growth [2]: 41.1%
- growth [3]: 78%
- growth [4]: 85.6%
- growth [5]: 71.6%
- growth [6]: 61.4%
- growth [7]: 77.8%
- growth [8]: 73.2%
- growth [9]: 63.3%
- growth [10]: 62.1%

Structure (SMILES): COC1=C[C@]23CCC(=O)N2CCc2cc4c(cc2[C@@H]3[C@@H]1OC(=O)CCCC(C)C)OCO4
- growth [1]: 18.2%
- growth [2]: 22.4%
- growth [3]: 73.9%
- growth [4]: 78.4%
- growth [5]: 54%
- growth [6]: 53.7%
- growth [7]: 43.3%
- growth [8]: 45%
- growth [9]: 71.8%
- growth [10]: 74.9%

Structure (SMILES): COc1ccc(-c2nc(Nc3ccccc3S(N)(=O)=O)c3ccccc3n2)cc1
- growth [1]: 23%
- growth [2]: 14.9%
- growth [3]: -27% (active)
- growth [4]: 48%
- growth [5]: 32.7%
- growth [6]: 95.3%
- growth [7]: 43.4%
- growth [8]: -20.6% (active)
- growth [9]: 42.8%
- growth [10]: 18%

Structure (SMILES): O=C(N/C(=C1/OCCN1Cc1ccccc1)[P+](c1ccccc1)(c1ccccc1)c1ccccc1)c1ccccc1
- growth [1]: 8.3% (active)
- growth [2]: 0.374% (active)
- growth [3]: 16.5%
- growth [4]: 67.3%
- growth [5]: 21.2%
- growth [6]: 23%
- growth [7]: 2.86% (active)
- growth [8]: -7.02% (active)
- growth [9]: -2.64% (active)
- growth [10]: 97.8%

Structure (SMILES): COc1ccc(NC(=O)Nc2ccc(OCC(=O)N=Nc3c(O)[nH]c4ccc([N+](=O)[O-])cc34)cc2)cc1
- growth [1]: 92.4%
- growth [2]: 110%
- growth [3]: 37.1%
- growth [4]: 124%
- growth [5]: 59.8%
- growth [6]: 93.9%
- growth [7]: 92.6%
- growth [8]: 24.6%
- growth [9]: 39%
- growth [10]: 91.1%

Structure (SMILES): O=C(Cn1nc(-c2ccccc2)ccc1=O)NNC(=S)NC1CCCCC1
- growth [1]: 89.4%
- growth [2]: 97%
- growth [3]: 112%
- growth [4]: 105%
- growth [5]: 114%
- growth [6]: 112%
- growth [7]: 104%
- growth [8]: 122%
- growth [9]: 101%
- growth [10]: 105%

Structure (SMILES): Clc1ccc2c(N/N=C/c3c[nH]c4ccc(Br)cc34)ccnc2c1
- growth [1]: -45.6% (active)
- growth [2]: -42.1% (active)
- growth [3]: -64.6% (active)
- growth [4]: -66.5% (active)
- growth [5]: -78.6% (active)
- growth [6]: -84.7% (active)
- growth [7]: -41.2% (active)
- growth [8]: -82.8% (active)
- growth [9]: -58.5% (active)
- growth [10]: -77.5% (active)

Structure (SMILES): Cc1cc2nc3c4ccccc4n(CCO)c3nc2cc1C
- growth [1]: 27.2%
- growth [2]: 93%
- growth [3]: 72.7%
- growth [4]: 103%
- growth [5]: -43.7% (active)
- growth [6]: 81.7%
- growth [7]: 58.4%
- growth [8]: 78.7%
- growth [9]: 48.3%
- growth [10]: 62.3%

Structure (SMILES): Cn1cc(/C=N/Nc2ccnc3cc(Cl)ccc23)c2ccccc21
- growth [1]: -25% (active)
- growth [2]: -41.4% (active)
- growth [3]: -52.7% (active)
- growth [4]: -90.5% (active)
- growth [5]: -76.4% (active)
- growth [6]: -71.2% (active)
- growth [7]: -72.3% (active)
- growth [8]: -89.8% (active)
- growth [9]: -63.7% (active)
- growth [10]: -79.8% (active)

Structure (SMILES): CN1CCN(c2ccc(C(=O)/C=C/c3ccc(OC(F)F)cc3)cc2)CC1
- growth [1]: 6.8% (active)
- growth [2]: 5.53% (active)
- growth [3]: 44.8%
- growth [4]: 80.3%
- growth [5]: 59%
- growth [6]: 76%
- growth [7]: 27.5%
- growth [8]: 38.4%
- growth [9]: 63.8%
- growth [10]: 54.7%

Structure (SMILES): N#Cc1ccc(-c2nn(-c3ccc(C(=O)O)cc3)cc2CNc2cccc(Br)c2)cc1
- growth [1]: 40.2%
- growth [2]: 33.1%
- growth [3]: 49%
- growth [4]: 99.6%
- growth [5]: 75.5%
- growth [6]: 112%
- growth [7]: 79%
- growth [8]: 38.7%
- growth [9]: 52.6%
- growth [10]: 13%

Structure (SMILES): CN1CCN(Cc2ccc(NC(=O)c3cncc(C#Cc4cnc5ccc(N[C@H]6CCOC6)nn45)c3)cc2C(F)(F)F)CC1
- growth [1]: -21.7% (active)
- growth [2]: -35.1% (active)
- growth [3]: -94.4% (active)
- growth [4]: -72% (active)
- growth [5]: -65.3% (active)
- growth [6]: -63.8% (active)
- growth [7]: -74.6% (active)
- growth [8]: -93.7% (active)
- growth [9]: -42.7% (active)
- growth [10]: 13.7%

Structure (SMILES): N#Cc1ccc(-c2nn(-c3ccc(C(=O)O)cc3)cc2CNc2ccc(Cl)cc2)cc1
- growth [1]: 82.8%
- growth [2]: 66.4%
- growth [3]: 74.4%
- growth [4]: 111%
- growth [5]: 85.2%
- growth [6]: 123%
- growth [7]: 91.5%
- growth [8]: 70.3%
- growth [9]: 88.6%
- growth [10]: 67.7%

Structure (SMILES): COc1ccc(-c2cc(C(=O)N=Nc3c(O)[nH]c4ccc(F)cc34)c3ccccc3n2)cc1
- growth [1]: 22.5%
- growth [2]: 72.2%
- growth [3]: 59.1%
- growth [4]: 88.5%
- growth [5]: 52%
- growth [6]: 101%
- growth [7]: 62.3%
- growth [8]: 59.1%
- growth [9]: 74%
- growth [10]: 61.9%

Structure (SMILES): CC1=N/C(=C\c2ccc(N(C)C)cc2)C(=O)N1CCc1ccc(S(N)(=O)=O)cc1
- growth [1]: 86.4%
- growth [2]: 87.1%
- growth [3]: 97.9%
- growth [4]: 116%
- growth [5]: 99.7%
- growth [6]: 95.3%
- growth [7]: 103%
- growth [8]: 109%
- growth [9]: 91.6%
- growth [10]: 96.6%
